Sampled rows, rich in hits. Any-hit rate of the full collection: about 8.1%.
MITF inh – inhibitors of MITF, primary screen, MITF inhibitor project, cell-based, luminescence | TRPM1 promoter luciferase, 24 h | inhibition, % (test concentration not listed) | actives 0.28% (n = 37,000) | AID 2240, 2010; in the data active = inhibition above about 85%; inconclusive = no clear call, values can overlap the other calls; inactive = below about 68%;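 also: human melanocyte line stably carrying TRPM1 promoter luciferase reporter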
NOMO-1 viab – NOMO-1 AML cell viability reduction, primary screen, STK33 inhibitor project, CellTiter-Glo luminescence; inhibition, % (concentration not given with the values); NOMO-1 AML viability, 72 h; actives 7.5% (n = 37,000); in the data active = inhibition above about 80%; inconclusive = no clear call, values can overlap the other calls
Hedgehog inh – Hedgehog pathway signaling inhibitors, primary screen, luminescence, Shh-LIGHT2 cells, Gli-luciferase | Shh-LIGHT2 Gli-luciferase reporter, 30 h | inhibition, % (concentration not given with the values) | actives 2.1% (n = 22,000) | AID 2313, 2010;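 active = mean inhibition across valid replicates above about 65%, limit read from the data; inconclusive = mean under the limit, yet half or more replicates past it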;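 also: pathway switched on by Shh-conditioned medium diluted 1 in 25 in low serum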
Numbers without * were called inactive; u = inconclusive; x = not tested or not shown; ! = a repeat was not active.

SMILES	MITF inh	NOMO-1 viab	Hedgehog inh
Cn1c(=S)[nH]c2sc3c(c2c1=O)CCC(C(C)(C)C)C3 (stereo not given)	-17	123*	-28
O=C(CCN1C(=O)c2ccccc2C1=O)Nc1ccccc1C(=O)N1CCCC1	1	24	x
Cc1c(C(=O)Nc2nnc(SC/C=C/c3ccccc3)s2)oc2ccccc12	-61	27	x
Clc1cccc(Nc2nnc(-c3ccccc3)c3ccccc23)c1	66	73	94*
Fc1ccc(C(c2ccc(F)cc2)N2CCN(C/C=C/c3ccccc3)CC2)cc1	-9	116*!	4
Cc1cc(NC(=O)CN(c2ccc(Cl)c(C(F)(F)F)c2)S(C)(=O)=O)ccc1Br	50	103*	x
CC(CNc1ccccc1)C(=Nc1ccccc1)Nc1ccccc1 (stereo not given)	-8	119*	-21
COC(=O)c1cccc(NC(=O)CSc2nc(-c3ccc(C)cc3)cc(C(F)(F)F)n2)c1	1	15	x
Cc1cc2c(C(C)C)c(O)c(O)c(C=O)c2c(O)c1-c1c(C)cc2c(C(C)C)c(O)c(O)c(C=O)c2c1O	31	111*	68*!
COc1ccc2nc3c(cc2c1)c(=O)n(C)c(=O)n3C	5	-4	-13
O=C(O)C1C2CCC(O2)C1C(=O)Nc1ccc(S(=O)(=O)N2CCc3ccccc32)cc1 (stereo not given)	21	-1	x
COc1ccc(NC(=O)CN(c2ccc(Br)c(C)c2)S(C)(=O)=O)cc1Cl	10	4	x
Cc1c(Cl)cccc1NC(=O)c1ccc(OCC(=O)Nc2ccc(F)cc2)cc1	3	13	x
C[C@@H]1CN([C@@H](C)CO)C(=O)Cc2cc(NC(=O)Nc3ccc4c(c3)OCO4)ccc2O[C@@H]1CN(C)Cc1ccc(C(F)(F)F)cc1	1	95*	-14
O=C(O)COc1cccc(-c2nc3ccccc3s2)c1	105*	27	x
CCN1CCN(c2c(Cl)cccc2NC(=O)COc2ccc(OC)cc2)CC1	-26	19	x
CC(Oc1ccc(Cl)cc1Cl)C(=O)Nc1cccc(NC(=O)c2ccc(Cl)cc2Cl)c1 (stereo not given)	-11	17	x
CC1(C)CC(=O)C=C(SCC(=O)Nc2cc(C(F)(F)F)cc(C(F)(F)F)c2)S1	52	103*	92*
COC(=O)CN(c1cc([N+](=O)[O-])ccc1OC)S(C)(=O)=O	-7	100*	x
CS/C(Nc1cccc(Cl)c1Cl)=C(/C#N)C(=O)c1cccs1	-6	94*	-192
CCc1cc(=O)oc2cc(OCc3cc(C(=O)OC)oc3C)ccc12	-43	-1	x
CC(C)(C)OC(=O)N[C@@H](Cc1ccccc1)c1n[nH]c(=S)o1	-3	-3	-1
Cc1ccc(S(=O)(=O)N2CCN(c3ccc([N+](=O)[O-])c(NCc4ccco4)c3)CC2)cc1C	1	57	x
C[C@H]1CN([C@@H](C)CO)C(=O)Cc2cc(NC(=O)CCCCCC(=O)Nc3ccccc3N)ccc2O[C@H]1CN(C)C	-8	u	x
C[C@H](CO)N1C[C@H](C)[C@@H](CN(C)Cc2ccc(Oc3ccccc3)cc2)Oc2ccc(NC(=O)Nc3ccccc3)cc2C1=O	2	u	x
SMILES	MITF inh	NOMO-1 viab	Hedgehog inh
CCOc1ccc(NC(=O)Cn2nc([N+](=O)[O-])cc2C)cc1	-5	-5	x
Cc1cc(C)c(NC(=O)CSc2nnc(-c3ccc(F)cc3)n2C)c(C)c1	13	3	x
O=C(Cn1cnc2scc(-c3ccccc3)c2c1=O)Nc1ccc(F)cc1	13	-10	x
C[C@@H]1CN([C@H](C)CO)C(=O)Cc2cc(NC(=O)Nc3cccc4ccccc34)ccc2O[C@H]1CN(C)Cc1ccc(C(=O)O)cc1	2	1	7
Cc1ccc(NC(=O)CSc2n[nH]c(-c3ccccc3Cl)n2)cc1C	4	8	x
CC(C)(C)c1ccc(OCC(=O)Nc2cccc(C(=O)O)c2)cc1	61	-8	x
CCOC(=O)c1c(O)c(O)c(C(=O)OCC)n1-c1ccc(OC)cc1	10	26	-5
C[C@H](CO)N1C[C@H](C)[C@@H](CN(C)C(=O)Nc2ccc(C(F)(F)F)cc2)Oc2c(NC(=O)c3nc4ccccc4s3)cccc2C1=O	1	13	6
COc1cc2c(NC(C)=O)c(CN(C)C)oc2c(Cl)c1Cl	-2	22	x
O=C(CSc1nnc(-c2cccc([N+](=O)[O-])c2)n1-c1ccccc1)c1ccc(Br)cc1	-38	2	x
COc1ccc(C(=O)CSc2nc(C)[nH]c2[N+](=O)[O-])cc1Br	10	13	x
C[C@H]1CN([C@@H](C)CO)C(=O)c2cccc(NC(=O)Nc3ccccc3)c2O[C@@H]1CN(C)Cc1ccc(Cl)c(Cl)c1	6	64	-5
C[C@H](CO)N1C[C@H](C)[C@H](CN(C)Cc2ccc(Cl)c(Cl)c2)Oc2ccc(NC(=O)c3ccncc3)cc2C1=O	15	22	86*
CCN(CCS(=O)(=O)c1ccc(Cl)cc1)S(=O)(=O)c1ccc(Cl)cc1	-7	-19	x
C[C@H]1CN([C@@H](C)CO)C(=O)c2cccc(NC(=O)Nc3ccc(C(F)(F)F)cc3)c2O[C@@H]1CN(C)C(=O)Nc1cccc2ccccc12	39	102*	-28
Cc1ccccc1N(CC(=O)O)S(=O)(=O)c1ccc(Cl)cc1	0	2	x
N#Cc1c(NC(=O)COc2ccc3c(-c4ccccc4)cc(=O)oc3c2)sc2c1CCC2	12	96*	x
CC1CCc2c(sc3nc(SC(C)C(=O)Nc4ccccc4)nc(N)c23)C1 (stereo not given)	-47	-8	x
CC(=O)Nc1cccc(OCC(=O)N(C)c2ccccc2)c1	11	4	x
COc1cc2c(cc1O)C1(O)Cc3ccc4c(c3C1N(C)CC2)OCO4 (stereo not given)	x	x	0

Screening data from PubChem.
